± gives the standard deviation.
tested on: MILI (PIWIL2) piRISC loaded with piRNA #1 (26 nt); assay: pre-steady-state target cleavage rate (min^-1); guide: piRNA #1 5'p-UGAGGUAGUAGGUUGUAUAGUAUCCA; MIWI and MILI are mouse PIWI proteins and EfPiwi is from a freshwater sponge; tags in brackets are library labels; higher = faster piRNA-guided slicing of the target; settings: auxiliary factor: 500 nM mouse GTSF1
Outline: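 The pre-steady-state cleavage rate was obtained by Cleave-'n-Seq with a burst-and-steady-state fit. A transcribed, DNA-blocked target RNA library (0.1 nM) was mixed with 1 nM active affinity-purified piRISC carrying one synthetic guide, with or without 500 nM GTSF1 partner protein, in HEPES–potassium acetate buffer at 33 °C for 0–8 or 0–960 min. Uncleaved targets were sequenced and normalised to depth and to weakly complementary targets, with three trials pooled and k3 capped at 0.0001 min^-1.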

Sequence | pre-steady-state target cleavage rate
GGAGACCUUAGUAUACAACCUACUACGUCA | 0.0155 ± 0.0047
GGAGACCUAUGAAUACAACCUACUACGUCA | 0.00355 ± 0.0021
GGAGACCUAUGAAUACAACCUAUCUACCUCA | 0.00974 ± 0.0026
GGAGUGGAUACUAUACAACCUAGCUACCUCA | 0.0643 ± 0.006
GGAGACCUAUGAUAUGAACCUAGCUACCUCA | < 0.0001
GGAGAGGAUAGUAUAGAACCUACUACCUCA | 0.0708 ± 0.012
GGAGACCAUACUUAUCAACCUACUACCUCA | 0.102 ± 0.02
GGAGACCUAUGUAUACAACAUACUACCUCA | 0.0179 ± 0.0028
GGAGACCUAUCUAUACAACCUACUAGCUGA | 0.00493 ± 0.0036
GGAGACCUAUGUAAACAACCUACUACCUCA | 0.0131 ± 0.0032
GGAGACCUUACUAUACAACCUACAACCUGA | 0.0284 ± 0.0093
GGAGACCUAUGUAUACAACCUACUUCGUCA | 0.0106 ± 0.0032
GGAGACCUAUCUAAACAACCUACUAGCUCA | 0.0571 ± 0.011
GGAGACCUAUGAUAACAACCUACGUACCUCA | 0.00286 ± 0.0027
GGAGAGGAUACUAUACAACCUACUACCGUCA | 0.0203 ± 0.0064
GGAGACCUUAGUAUACAAGCUACUACCUCA | 0.174 ± 0.012
GGAGACCUAUCAAUACAACCUACUUCCUCA | 0.0355 ± 0.0087
GGAGACCUUACUAUACAACCUAACUACCUCA | 0.0162 ± 0.0034
GGAGACCUAUCUAUACAACUACUACCUCA | 0.00292 ± 0.0024
GGAGACCAUACUAUACAACCUACAAGCUCA | 0.0598 ± 0.015

Sequence | pre-steady-state target cleavage rate
GGAGACCUAUGUAUACAAGCAACUACCUCA | 0.0055 ± 0.0022
GGAGACCUUACUAUACUACCUACUAGCUCA | 0.142 ± 0.016
GGAGACCUAUGUAUACAACCUCCUACCUCA | 0.0161 ± 0.0038
GGAGACCUUACUAAACAACCUACUACGUCA | 0.0571 ± 0.01
GGAGACCUAUGAUAUGUUCCUACUACCAUCA | < 0.0001
GGAGACCUAUGUAUACUACCUACUACCACA | 0.0548 ± 0.008
GGAGACCUAUGAAUACAACCUACUACCACA | 0.00626 ± 0.0028
GGAGACCUAUGAUUACAACGUACUACCACA | 0.00319 ± 0.0028
GGAGACCUUAGUAUACAACCUACUAGCUCA | 0.00944 ± 0.0043
GGAGACCUAUCUUUACAAGCUACUACCUCA | 0.122 ± 0.01
GGAGACCUAUCUAUACAACCUUCUACCUCA | 0.00553 ± 0.0024
GGAGACCUAACUAUAGAACGUACUACCUCA | 0.00603 ± 0.0028
GGAGACGAUAGUAUACAACGUACUACCUCA | 0.0209 ± 0.0035
GGAGACCAUACUUUACAACGUACUACCUCA | 0.0198 ± 0.0034
GGAGACCUAUGAUAUGUUGCUAGAUCCUCA | < 0.0001
GGAGACCUAUGUAUACAACCUACAUCCUCA | 0.00671 ± 0.0026
GGAGACGAUUCUUUACAACCUACUACCUCA | 0.152 ± 0.011
GGAGACCUAACUAUACAACCUACUACGCUCA | 0.212 ± 0.042
GGAGACCUAUGUAUACUAGCUACUACCUCA | 0.0336 ± 0.0059
GGAGAGGAUACUUAACAACCUACUACCUCA | 0.163 ± 0.013

Source: the supplement of paper PMC10338343
